NS1 inh: qHTS Assay for Inhibitors of Influenza NS1 Protein Function. hit rate 0.4% among 270,000. Potency, µM (doses to about 46.1 µM), for inactives: at the top dose activity, positive = more growth. AID 2326, 2010; further: potency means the concentration at half of the fitted maximal effect; actives are rising curves; nearly all actives have a fitted effect of over 50% in size
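S. cerevisiae expressing influenza A NS1, grown in glucose, washed, then diluted 1:100 into pH 6.0 -URA galactose medium with 23 nl compound. Growth recovery read as OD600; NS1-free strain serves as control.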
LmPK inh: qHTS Assay for Inhibitors of Leishmania Mexicana Pyruvate Kinase (LmPK) | purified LmPK, Kinase-Glo ATP luminescence, 1 h | Potency, µM (titrated, usually from 57.5 µM), for inactives: at the top dose activity change, negative = inhibition, most hits filed as inhibitors | hit rate 0.37% among 290,000 | AID 1721, 2009; active means well fitted curve in the direction sought with a large enough effect; inconclusive means small, poorly fitted or top-dose-only effect, or another doubt; inactive means no such curve, though single readings can be large; an effect the other way counts as inactive or inconclusive; further: potency means the concentration at half of the fitted maximal effect; on the % scale 0 is the no-effect control and ±100 the full control effect
Target sequence (Q27686 whole entry, looked up): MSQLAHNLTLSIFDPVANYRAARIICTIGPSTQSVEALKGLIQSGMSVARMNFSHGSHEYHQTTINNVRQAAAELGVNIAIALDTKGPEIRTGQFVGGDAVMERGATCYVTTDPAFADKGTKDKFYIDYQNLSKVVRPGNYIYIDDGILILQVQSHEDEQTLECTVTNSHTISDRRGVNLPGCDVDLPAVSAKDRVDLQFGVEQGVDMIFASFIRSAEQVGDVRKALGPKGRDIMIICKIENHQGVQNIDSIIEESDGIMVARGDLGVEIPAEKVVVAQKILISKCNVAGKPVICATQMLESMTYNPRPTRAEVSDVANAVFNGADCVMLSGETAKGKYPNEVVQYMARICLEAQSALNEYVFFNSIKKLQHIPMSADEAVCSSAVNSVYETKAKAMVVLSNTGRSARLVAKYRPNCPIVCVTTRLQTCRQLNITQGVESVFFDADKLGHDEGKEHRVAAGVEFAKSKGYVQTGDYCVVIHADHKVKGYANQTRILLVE
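In 50 mM imidazole pH 7.2 with 7 mM MgCl2, LmPK (0.1 nM) turned over PEP (0.5 mM) and ADP (0.1 mM) for 1 h at room temperature. Luciferase read-out of ATP.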
Tb PYK inh: qHTS of Trypanosoma Brucei Inhibitors; pyruvate kinase (Trypanosoma brucei), Q57TT1; TbPYK enzyme, Kinase-Glo Plus ATP luminescence, 45 min; Potency, µM (highest dose often 76.8 µM), for inactives: at the top dose activity, negative = inhibition, usual class: inhibitors; hit rate 0.12% among 410,000; active means well fitted curve in the direction sought with a large enough effect; inconclusive means small, poorly fitted or top-dose-only effect, or another doubt; inactive means no such curve, though single readings can be large; an effect the other way counts as inactive or inconclusive; further: potency means the concentration at half of the fitted maximal effect; on the % scale 0 is the no-effect control and ±100 the full control effect; nearly all actives have a fitted effect of over 50% in size
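T. brucei PYK with substrate was exposed to pin-transferred compounds across a concentration series, then started with 130 uM ADP (final). After 45 min at room temperature, Kinase-Glo Plus luminescence was read, normalized and curve-fitted.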
CHX counter-1: Cycloheximide Counterscreen for Small Molecule Inhibitors of Shiga Toxin | max response, % | hit rate 12% among 300,000 | cell reporter, cycloheximide protein synthesis inhibition counterscreen; in the data active means max response mostly above about 13%, no sharp cut-off; inactive means mostly below about 14%; further: read at 38.3 µM for the half of the compounds with a filed dose; 0% is about no effect
SARS PLP yeast: qHTS of Yeast-based Assay for SARS-CoV PLP; S. cerevisiae expressing SARS-CoV PLpro, growth rescue; Potency, µM (top dose mostly 32.9 µM), inactives show top-dose activity, positive = growth rescue, actives largely listed as activators; hit rate 0.19% among 330,000; AID 485353, 2010; further: potency means the concentration at half of the fitted maximal effect; 0% is about no effect; nearly all actives have a fitted effect of over 55% in size
Shiga inhibitor: A qHTS for Small Molecule Inhibitors of Shiga Toxin; Vero cells, Shiga toxin protein synthesis inhibition reporter; inhibition, % at 38.7 µM; hit rate 9.2% among 290,000; in the data active means inhibition mostly above about 28%, no sharp cut-off; inactive means mostly below about 43%; further: 0% is about no effect
LmPK inh confirm: Confirmation Assay for Inhibitors of Leishmania Mexicana Pyruvate Kinase (LmPK); shares compounds with LmPK inh; purified LmPK, Kinase-Glo ATP luminescence, 1 h; Potency, µM (series often up to 57.5 µM), for inactives: top-dose activity change, negative = inhibition, hits mostly inhibitors; hit rate 40% among 150; AID 2559, 2010;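 active means compounds giving a full or partial concentration-response curve, as inhibitors or activators; inconclusive means weak, top-dose-only or unclear curve responses; inactive means no response at any tested dose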
CHX counter-2: Cycloheximide Counterscreen for Small Molecule Inhibitors of Shiga Toxin (Confirmatory); Cycloheximide counterscreen, protein synthesis reporter, Shiga toxin assay; shares compounds with Shiga inhibitor; hit rate 3% among 510; Potency, µM (titrated, usually from 38.3 µM), without a hit: at the highest dose activity (activation), actives largely listed as activators; AID 2318, 2010; further: potency means the concentration at half of the fitted maximal effect; 0% is about no effect
An asterisk follows results filed as active; ? = inconclusive; / = not tested or not shown. This is one part of a sample in which hits are shown more often than they occur. Unless noted, the call rests on the fitted dose curve.

SMILES	NS1 inh	LmPK inh	Tb PYK inh	CHX counter-1	SARS PLP yeast	Shiga inhibitor	CHX counter-2	others
Cc1cccc(C)c1-c1ccc(CN2C(CC(C)C)C(=O)N(Cc3cn(CC4CCCCC4)nn3)CCS2(=O)=O)cc1 (stereo unspecified)	/	/	-9%	/	/	/	/
O=C(NCCc1ccc(Cl)cc1)c1ccc(CS(=O)Cc2ccc(Cl)cc2)o1 (stereo unspecified)	19%	-3%	0%	-1	0%	11	/
COc1ncccc1-c1cc2nc(NCCNC(C)=O)n(C)c(=O)c2s1	/	/	-2%	/	/	/	/
CC(=O)N1CCCc2cc(S(=O)(=O)N3CCC(C(=O)NCc4ccc(N(C)C)cc4)CC3)ccc21	/	/	-4%	/	/	/	/
O=C(Nc1ccc(Cl)cc1)C1CCN(C(=O)c2cccs2)CC1	-20%	5%	-1%	-3	-1%	104*	-5%
COC(=O)c1ccc(-c2ncc(-c3cccc4ccccc34)o2)cc1	2%	4%	4%	2	1%	34*	10µM*
O=C1ON=C(c2ccccc2)/C1=C/c1ccc(OS(=O)(=O)c2ccccc2)cc1	5%	4%	-24%	8	0%	29*	0%
C=CCn1c(-c2ccc(OC)c(OC)c2)cs/c1=N\c1ccccn1	-54%	-11%	4%	8	?	29*	5%
CCOc1ccc(CN2CCN(Cc3cc4ccccc4o3)CC2CCO)cc1 (stereo unspecified)	1%	1%	-6%	8	1%	/	-1%
Cc1cc(Cl)ccc1OCC(=O)NN1C(=O)C2C3C=CC(C3)C2C1=O (stereo unspecified)	/	1%	0%	-1	0%	-9	/
Cc1ccc2c(CN3CCCCC3C)cc(=O)oc2c1C (stereo unspecified)	-4%	0%	9%	5	1%	40*	-1%
O=C(NC1CC(=O)N(c2cccc(F)c2)C1)c1ccc(S(=O)(=O)N2CCOCC2)cc1 (stereo unspecified)	/	/	-2%	/	/	/	/
CCOc1ccc(N2C(=O)CN=C2Nc2ccccc2Cl)cc1	10%	3%	-4%	-6	3%	-14	/	LmPK inh confirm=2%
CCOC(=O)C1(Cc2ccccc2C)CCCN(C(=O)CN2CCCCC2=O)C1 (stereo unspecified)	-3%	-3%	0%	7	-5%	29	/
Cc1cc2nc(CCN3CCOCC3)n(S(=O)(=O)c3ccc(C(C)(C)C)cc3)c2cc1C	8%	0%	2%	12	7%	38*	?
Cc1nc(-c2ccccc2)sc1C1(C)CC(c2cccc([N+](=O)[O-])c2)=NO1 (stereo unspecified)	-1%	-8%	2%	1	-3%	30*	1%
COc1ccc(NC(=O)c2cc(S(=O)(=O)N3CCCCCC3)cn2C)cc1Cl	/	/	2%	/	/	/	/
COc1ccc(-c2nc(NC(=O)CSc3nnc4ccccn34)ns2)cc1	15%	-1%	-5%	2	2%	44*	?
O=C(O)c1ccc(NC(=O)c2cn(-c3ccccc3)nc2-c2cccc(Cl)c2)cc1	10%	1%	-1%	-4	2%	-2	/
Cc1occc1C(=O)N/N=C/c1ccc2c(c1)OCO2	-59%	4.5µM*	?	26*	-15%	67*	/	LmPK inh confirm=16µM*
CCn1c(O)c(C2=NCCCC2)c2ccccc21	-145%	-5%	3%	-1	-9%	125*	2%
Cc1ccnc(NC(=O)CNC(=O)c2sc3ccccc3c2Cl)c1	/	/	8%	/	2%	/	/
Cc1cccc(C(=O)Nc2nnc(SCC(=O)NC3CC3)s2)c1	3%	-7%	-8%	-3	4%	53*	?
O=C(NC1CCCCC1)c1cccc(S(=O)(=O)N2CCCCC2)c1	4%	7%	2%	-2	2%	71*	-4%
O=C(Cc1cccc(NC(=O)C2CCN(C(=O)C3CCCCC3)CC2)c1)Nc1cccc(C(=O)N2CCCC2)c1	/	/	2%	/	4%	/	/
SMILES	NS1 inh	LmPK inh	Tb PYK inh	CHX counter-1	SARS PLP yeast	Shiga inhibitor	CHX counter-2	others
Cc1cccc(NC(=O)CSc2nc3c(oc4ccccc43)c(=O)n2C(C)C)c1	/	/	-5%	/	/	/	/
CC(C)(C)NC(=O)C(c1ccncc1)N(C(=O)Cn1nnc(-c2ccc(F)cc2)n1)c1ccccc1 (stereo unspecified)	-1%	8.9µM*	0%	-3	1%	-11	/	LmPK inh confirm=-6%
Cc1ccccc1NC(=O)CSc1n[nH]c(-c2ccccn2)n1	-8%	-2%	-2%	0	3%	-5	/
COc1cc(C(=O)O)ccc1O	9%	-4%	5%	-4	8%	-14	/
Cc1cc(C)nc(SCc2nc3ccccc3n2C)n1	-16%	-1%	3%	13	0%	41*	8%
Cc1nnc(N/N=C/c2c(Cl)cccc2Cl)n1N	-5%	-4%	-4%	12	-2%	39	/
Cc1ccc(C)c(OCCC(=O)Nc2ccc(S(=O)(=O)N3CCCC3)cc2)c1	/	/	-6%	/	7%	/	/
CCOC(=O)c1c(-c2ccccc2)oc2ccc(NS(=O)(=O)c3ccc(C)cc3C)cc12	/	/	2%	/	/	/	/
COc1ccc(C2C(C#N)=C(C)NC3=C2C(=O)CC(C)(C)C3)c(OC)c1 (stereo unspecified)	7%	-5%	5%	-3	1%	43*	-2%
CCCc1ncc(C(O)c2cccc(OC)c2)n1C (stereo unspecified)	-6%	5%	2%	-2	2%	14	/
CC(Oc1ccc(F)cc1Br)c1nc2ccccc2c(=O)[nH]1 (stereo unspecified)	-32%	0%	53%	-2	-7%	71*	?
CNc1cncc(-c2ccc(OC)c(OC)c2)n1	/	/	-2%	/	/	/	/
Cc1ccc(NC(=O)CNC(=O)c2cccc(Cl)c2)nc1	/	/	1%	/	-4%	/	/
O=C(NC1CCN(Cc2ccccc2)CC1)c1cccc(S(=O)(=O)Nc2ccc(F)cc2)c1	/	/	0%	/	0%	/	/
COc1ccc(NC(=O)CN(C)S(=O)(=O)c2ccc(Br)s2)cc1OC	12%	3%	0%	3	-2%	34*	1%
O=C(CSCc1ccco1)NC1CCCC1	10%	1%	-6%	3	5%	29*	2%
CCCN(C)C1CN(Cc2cn(Cc3ccc(OC)cc3)nn2)S(=O)(=O)C1 (stereo unspecified)	/	/	-13%	/	/	/	/
Cc1ccc(C(=O)O/N=C(\N)c2ccccc2)c(Cl)c1	-42%	4.5µM*	?	36*	-13%	16	/	LmPK inh confirm=18µM*

Source: PubChem BioAssay
